The text below walks through data of PubChem BioAssay.

Active and inactive are the calls of the source.

The nature of experiment [1]: compounds binding Alexa647 anti-His antibody – biochemical, small-molecule microarray, 635 nm fluorescence, artefact control for SMM control protein annotation, primary screen (AID 1128).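 Also: score merges feature fluorescence with signal-to-noise for each printed compound spot.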 The note with it: higher = more signal.
Experiment [2] has as its system Human papillomavirus type 1a E7 protein (residues 1-88). As to the kind of experiment: HPV1a E7 small-molecule binders, primary screen, biochemical, small-molecule microarray, residues 1-88, 635 nm (AID 1129). Particulars: small-molecule microarray binding, fluorescence 635 nm; higher = more signal.
Experiment [3] concerns the target Focal adhesion kinase 1 (Homo sapiens) (UniProt Q05397). As to the kind of experiment: PTK2 protein binding on printed compound slides – biochemical, small-molecule microarray, 635/667 nm fluorescence, BSA, DTT, primary screen (AID 1130).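 Also: composite of spot emission at 667 nm and signal to noise over triplicate slides.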 Particulars: 635 nm fluorescence, higher = more signal.
Experiment [4] has as its system Fibrinogen (Alexa647-labelled). Briefly: Alexa647-fibrinogen binding to printed small molecules – biochemical, small-molecule microarray, 635/667 nm fluorescence, artefact control for SMM control-protein annotation, profiling panel (AID 1131).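 Also: z-score merges 667 nm fluorescence with per-spot signal-to-noise over triplicate slides.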 The note with it: fibrinogen-A647 binding fluorescence, higher = more signal.
In experiment [5] the target is Follistatin (Homo sapiens) (UniProt P19883). As to the kind of experiment: FST protein binding to printed compounds – biochemical, small-molecule microarray, 635/667 nm fluorescence, primary screen (AID 1132). The note with it: 635 nm fluorescence, higher = more signal.
Chain of Follistatin (Homo sapiens) (P19883 whole entry, looked up): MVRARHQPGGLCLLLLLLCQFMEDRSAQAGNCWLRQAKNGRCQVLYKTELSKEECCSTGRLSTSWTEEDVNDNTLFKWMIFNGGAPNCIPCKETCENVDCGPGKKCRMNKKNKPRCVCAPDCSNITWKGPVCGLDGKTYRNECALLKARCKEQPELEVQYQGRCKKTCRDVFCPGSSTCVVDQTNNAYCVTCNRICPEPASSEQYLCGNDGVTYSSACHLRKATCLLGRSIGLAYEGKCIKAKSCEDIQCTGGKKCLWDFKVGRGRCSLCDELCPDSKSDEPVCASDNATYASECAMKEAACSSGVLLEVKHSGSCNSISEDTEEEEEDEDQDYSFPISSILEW
Experiment [6] has as its target Fibroblast growth factor 2 (Homo sapiens) (UniProt P09038). Briefly: basic fibroblast growth factor binding to printed compounds – biochemical, small-molecule microarray, 635/667 nm fluorescence, primary screen (AID 1133). The note with it: FGF2, fluorescence 635/667, higher = more signal.
A short description of experiment [7]: JC-1 mitochondrial potential readout, lung cancer cells – cell-based, A549, JC-1 fluorescence, basal, 24 h, 100 nL, profiling panel (AID 1138).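 Also: A549 lung adenocarcinoma cells under basal conditions with no added stimulus; test concentration not given here.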 Particulars: higher = more signal.
Experiment [8] relates to Lefty1. Briefly: Lefty1 protein binding to printed compounds – biochemical, small-molecule microarray, 635/667 nm fluorescence, primary screen (AID 1139). The note with it: fluorescence 635/667, higher = more signal.
Experiment [9] deals with wheat germ agglutinin (Triticum aestivum), Alexa647-labelled. As to the kind of experiment: Alexa647-WGA lectin binding to printed small molecules – biochemical, small-molecule microarray, 635/667 nm fluorescence, artefact control for SMM control-protein annotation, profiling panel (AID 1140).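 Also: score merges 667 nm feature emission with signal to noise over triplicate slides.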 Particulars: WGA-A647 binding, 635 nm fluorescence, higher = more signal.
For experiment [10], the target named is Luciferin 4-monooxygenase (Photinus pyralis) (UniProt P08659). Briefly: inhibition of purified Photinus pyralis luciferase – biochemical, luminescence, purified enzyme, 2006 set, primary screen (AID 1141).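 Also: cell-free assay with purified firefly luciferase at 100 ng per well in PBS; test concentration not given here.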 Particulars: purified firefly luciferase, SteadyGlo luminescence, 30 min; higher = more signal, called active from +8 up or from −8 down.
Chain of Luciferin 4-monooxygenase (Photinus pyralis) (P08659 whole entry, looked up): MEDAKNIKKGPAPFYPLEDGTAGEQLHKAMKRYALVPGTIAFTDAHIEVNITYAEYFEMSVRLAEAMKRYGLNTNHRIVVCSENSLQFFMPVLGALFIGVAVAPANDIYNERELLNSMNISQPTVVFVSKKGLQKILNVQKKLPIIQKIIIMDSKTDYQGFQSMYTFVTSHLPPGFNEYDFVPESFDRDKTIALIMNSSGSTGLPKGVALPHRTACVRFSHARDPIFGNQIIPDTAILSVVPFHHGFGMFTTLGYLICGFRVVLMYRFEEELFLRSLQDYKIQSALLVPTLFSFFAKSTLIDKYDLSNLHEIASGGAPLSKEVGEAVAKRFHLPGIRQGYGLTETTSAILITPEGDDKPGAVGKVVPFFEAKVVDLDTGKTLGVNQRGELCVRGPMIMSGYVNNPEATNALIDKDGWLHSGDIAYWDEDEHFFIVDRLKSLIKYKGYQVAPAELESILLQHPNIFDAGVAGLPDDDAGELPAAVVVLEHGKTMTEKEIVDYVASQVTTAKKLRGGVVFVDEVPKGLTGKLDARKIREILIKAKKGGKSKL

Chain of Focal adhesion kinase 1 (Homo sapiens) (Q05397 whole entry, looked up): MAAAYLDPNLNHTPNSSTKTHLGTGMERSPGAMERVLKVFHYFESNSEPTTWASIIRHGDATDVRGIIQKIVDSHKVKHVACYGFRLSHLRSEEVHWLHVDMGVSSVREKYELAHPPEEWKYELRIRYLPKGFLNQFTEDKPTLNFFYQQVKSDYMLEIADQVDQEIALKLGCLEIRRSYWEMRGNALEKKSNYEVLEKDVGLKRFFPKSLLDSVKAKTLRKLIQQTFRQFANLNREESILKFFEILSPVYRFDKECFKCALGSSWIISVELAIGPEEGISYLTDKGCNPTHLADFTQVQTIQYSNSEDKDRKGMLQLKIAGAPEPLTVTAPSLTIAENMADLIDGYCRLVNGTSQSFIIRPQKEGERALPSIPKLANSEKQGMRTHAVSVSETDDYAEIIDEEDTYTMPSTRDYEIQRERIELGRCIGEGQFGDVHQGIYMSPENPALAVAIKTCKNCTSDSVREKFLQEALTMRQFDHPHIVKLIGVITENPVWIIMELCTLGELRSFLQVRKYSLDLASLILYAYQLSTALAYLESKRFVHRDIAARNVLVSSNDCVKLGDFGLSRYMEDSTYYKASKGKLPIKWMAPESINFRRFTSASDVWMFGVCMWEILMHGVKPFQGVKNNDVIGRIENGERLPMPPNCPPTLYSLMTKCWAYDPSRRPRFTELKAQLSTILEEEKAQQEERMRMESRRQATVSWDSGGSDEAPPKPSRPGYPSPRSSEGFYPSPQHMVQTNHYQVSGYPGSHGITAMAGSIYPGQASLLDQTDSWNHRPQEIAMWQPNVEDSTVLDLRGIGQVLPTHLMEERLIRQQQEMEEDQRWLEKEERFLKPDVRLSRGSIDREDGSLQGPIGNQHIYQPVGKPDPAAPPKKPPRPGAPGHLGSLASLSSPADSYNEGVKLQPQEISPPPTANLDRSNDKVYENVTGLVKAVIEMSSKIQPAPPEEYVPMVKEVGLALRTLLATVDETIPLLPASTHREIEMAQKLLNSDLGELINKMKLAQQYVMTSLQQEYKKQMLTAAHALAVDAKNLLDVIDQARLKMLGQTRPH
Chain of Fibroblast growth factor 2 (Homo sapiens) (P09038 whole entry, looked up): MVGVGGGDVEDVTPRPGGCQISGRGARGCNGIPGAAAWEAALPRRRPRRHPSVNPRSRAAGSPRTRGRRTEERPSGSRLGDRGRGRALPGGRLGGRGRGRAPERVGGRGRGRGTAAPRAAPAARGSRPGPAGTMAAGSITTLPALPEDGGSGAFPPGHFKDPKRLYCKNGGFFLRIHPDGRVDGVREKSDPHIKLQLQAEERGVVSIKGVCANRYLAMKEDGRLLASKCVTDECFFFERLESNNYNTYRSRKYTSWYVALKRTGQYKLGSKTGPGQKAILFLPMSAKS

`C#CCCCON=C1C[C@@H](O)[C@@H](O)[C@@H]2[C@@H]3C(=O)N(c4ccc(F)cc4F)C(=O)[C@@H]3CC[C@@H]12`: the composite z-score is -0.0071 in experiment [1]; 0.111 in [2]; 0.131 in experiment [3]; 0.265 in experiment [4]; 0.141 in [5]; 0.474 in [6]. Further, the composite z-score in experiment [8] was determined as 0.322; in [9], 0.238. Moreover, the z-score was -0.633 in experiment [7] and 1.04 (inactive) in [10].
Take `O=C1[C@H]2[C@H]3[C@H](O)[C@H](O)CC(=NOC[C@@H](O)COCc4ccco4)[C@H]3CC[C@H]2C(=O)N1C[C@@H]1CCCO1`: the composite z-score in [1] is 0.605; in experiment [2], 0.225; in [3] it was -0.173; in [4], -1.27; in experiment [5], 0.987; in experiment [6], 1.61. Besides, the composite z-score in [8] is 1.34; in experiment [9] it was -0.23. For the same compound, the z-score in [7] was -0.644; in [10], 1.02 (inactive).
As to `CC(C)CON=C1C[C@@H](O)[C@@H](O)[C@@H]2[C@@H]3C(=O)N(C(C)(C)C)C(=O)[C@@H]3CC[C@H]12`, the composite z-score in experiment [1] was 1.15; in [2], -0.264; in experiment [3], -0.0405; in [4], 0.0972; in experiment [5], -0.924; in experiment [6], -0.546. Also, the composite z-score in experiment [8] is -0.52; in experiment [9] it was -0.0283. Also, the values for the z-score in [7] and in experiment [10] were -0.125 and 0.473 (inactive), respectively.
On to `COC(=O)CC=C[C@@H](C)[C@@H](C=NO[C@H](C)c1cn([C@H](CO)Cc2ccccc2)nn1)OC`, for which the composite z-score was 3.43 in experiment [1]; 0.544 in [2]; -0.144 in [3]; 0.236 in [4]; 0.517 in experiment [5]; 0.827 in experiment [6]. Moreover, the composite z-score stood at 0.71 in experiment [8] and 0.268 in experiment [9]. For the same compound, the z-score in [7] is -0.826; in experiment [10], -0.165 (inactive).
In the case of `CCOC(=O)[C@H](CC(C)C)NC(=O)CCC1CC(OC(=O)NCc2cccc3ccccc23)CC2(CCCC(COC(=O)NCCOc3ccccc3)O2)O1` (stereo not given in full), the composite z-score worked out at 0.907 in experiment [1]; 1.15 in experiment [2]; 0.0968 in experiment [3]; 0.959 in experiment [4]; 0.776 in [5]; 0.373 in [6]. Moreover, the values for the composite z-score in [8] and in experiment [9] were 0.741 and 0.537, respectively. Moreover, the z-score in experiment [7] was 1.07; in experiment [10], 0.546 (inactive).
Take `CO[C@H]1COC(=O)[C@@H](C)COC(=O)[C@H](COCc2ccccc2)NC(=O)CC=C[C@H]1C`: the composite z-score was -1.43 in experiment [1]; -1.02 in experiment [2]; -0.0555 in experiment [3]; -0.785 in experiment [4]; 1.36 in [5]; 1.21 in experiment [6]. Moreover, the composite z-score in experiment [8] was 1.09; in experiment [9] it was -0.841. Further, the z-score in [7] is 0.844; in experiment [10] it was -0.949 (inactive).
Consider `O=C1[C@H]2[C@H]3[C@H](O)[C@H](O)CC(=NOC[C@@H](O)COCc4ccco4)[C@H]3CC[C@H]2C(=O)N1c1ccc(F)cc1F`, for which the composite z-score is -0.385 in experiment [1]; 0.553 in experiment [2]; -0.0614 in [3]; -1.6 in experiment [4]; -0.868 in [5]; -1.01 in [6]. The composite z-score in experiment [8] is -0.0889; in experiment [9], 0.972. Besides, the z-score in [7] is 0.383; in experiment [10], -0.243 (inactive).
In the case of `CC(CCN1CCCCc2nc(C)c(C)cc21)=NO[C@@H](C)c1cn([C@H](CO)Cc2ccccc2)nn1`, the composite z-score was found to be 1.67 in experiment [1]; 0.285 in experiment [2]; 0.321 in [3]; 0.624 in experiment [4]; 0.915 in experiment [5]; 0.545 in [6]. The results for the composite z-score in [8] and in [9] were 0.828 and -0.101, respectively. Further, the z-score was 0.868 in [7] and 0.175 (inactive) in experiment [10].
For `CO[C@H]1COC(=O)CC=C[C@H](C)[C@@H](OC)COC(=O)[C@@H](C)COC(=O)CC=C[C@@H]1C`, the composite z-score was -0.756 in experiment [1]; -0.699 in experiment [2]; -0.111 in experiment [3]; -1.26 in experiment [4]; 1.5 in experiment [5]; 1.77 in experiment [6]. Further, the composite z-score is 1.55 in experiment [8] and -1.05 in experiment [9]. Besides, the results for the z-score in experiment [7] and in [10] were 0.657 and -0.454 (inactive), respectively.
As to `C=CC[C@@H]1C=C[C@H](ON=C(C)CCN2CCc3nc(-c4ccccc4)c(-c4ccccc4)cc3C2)[C@@H](CO)O1`, the composite z-score was 0.133 in experiment [1]; 0.876 in experiment [2]; -0.372 in [3]; 0.727 in [4]; 0.787 in experiment [5]; 0.362 in experiment [6]. Also, the composite z-score in experiment [8] worked out at 0.736; in experiment [9], 0.169. Besides, the results for the z-score in experiment [7] and in experiment [10] were 2.3 and -0.118 (inactive), respectively.
`C#CCCCON=C1C[C@@H](O)[C@@H](O)[C@@H]2[C@@H]3C(=O)N(CCC(=O)OCC)C(=O)[C@@H]3CC[C@H]12`: the composite z-score in experiment [1] was 0.997; in experiment [2], 0.929; in experiment [3], -0.0834; in [4], 0.375; in experiment [5], 1.06; in [6], 0.613. Moreover, the composite z-score amounted to 0.861 in experiment [8] and 0.101 in experiment [9]. For the same compound, the values for the z-score in experiment [7] and in [10] were 0.317 and -0.891 (inactive), respectively.
With `CCN1C(=O)[C@H]2[C@H]3[C@H](O)[C@H](O)CC(=NOCC(C)C)[C@@H]3CC[C@H]2C1=O`, the composite z-score in experiment [1] amounted to 0.768; in experiment [2], 1.04; in experiment [3], 0.627; in experiment [4], 0.231; in experiment [5] it was 0.84; in [6] it was 0.0017. Besides, the results for the composite z-score in experiment [8] and in experiment [9] were 0.625 and -0.0157, respectively. The z-score in experiment [7] is -0.753; in [10] it was 0.887 (inactive).
Turning to `COC(=O)CC=C[C@@H](C)[C@@H]1C=C[C@H](O)[C@@H](CO)O1`, the composite z-score in [1] is -0.29; in experiment [2] it was 0.392; in experiment [3] it was -0.281; in [4] it was 0.201; in experiment [5] it was 1.04; in experiment [6], 0.413. For the same compound, the composite z-score is 0.767 in experiment [8] and -0.375 in [9]. Moreover, the z-score in experiment [7] was 0.204; in experiment [10], -0.203 (inactive).
